# Most compounds without a hit are left out; they make up all but 8% or so of the library.
# SARS PLpro yeast: SARS-CoV PLP inhibition in yeast; S. cerevisiae expressing SARS-CoV PLpro, growth rescue; Potency, µM (highest dose often 32.9 µM), for the others: at the highest dose activity, positive = growth rescue, actives largely listed as activators; 0.19% of 330,000 active; AID 485353; calls by dose curve; also: potency is read from the fitted curve at half-maximal effect; 0% is about no effect; nearly all actives have a fitted effect of over 55% in size
# LASV entry inh: inhibitors of Lassa virus binding or cell entry; Lassa virus pseudotype entry inhibition, cell reporter; Potency, µM (doses to about 37.9 µM), for inactives: at the highest dose activity change, negative = inhibition, usual class: inhibitors; 1.2% of 300,000 active; AID 540256; calls by dose curve; tested in HEK293 cells; also: potency is read from the fitted curve at half-maximal effect; % is scaled to controls: 0 for no effect and ±100 for the full control effect; nearly all actives have a fitted effect of over 50% in size
# MARV entry inh: Marburg virus entry inhibition; Marburg virus pseudotyped entry inhibition, cell reporter; 1.8% of 300,000 active; AID 540276; Potency, µM (doses to about 37.8 µM), without a hit: at the top dose activity change, negative = inhibition, hits mostly inhibitors; calls by dose curve; tested in HEK293 cells; also: potency is read from the fitted curve at half-maximal effect; % is scaled to controls: 0 for no effect and ±100 for the full control effect
# HCMV antiviral: human cytomegalovirus inhibition. HFF cells, HCMV-luciferase reporter, 72 h; hits give low values. activity change, negative = inhibition, % at 57.5 µM. 4.5% of 410,000 active. AID 1259415; in the data active = activity change below about -60%; inconclusive = no clear call, values can overlap the other calls; inactive = above about -39%; also: % is scaled to controls: 0 for no effect and ±100 for the full control effect
#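 Steps: HFFs plated, 16 h 37C; compounds added; HCMV-luciferase added to MOI 1 PFU/cell; 72 h 37C; OneGlo reagent, 5 min room temperature; luminescence read, normalized to controls.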
# HCV inh: inhibitors of hepatitis C virus infection; Huh7.5.1 HCVcc-Cre infection, luciferase reporter, 44 h; Potency, µM (highest dose often 41.8 µM), without a hit: at the top dose activity change, negative = inhibition, usual class: inhibitors; 3.4% of 340,000 active; AID 651820; active = well fitted inhibition curve with a large enough effect; inconclusive = small, poorly fitted or top-dose-only effect, or another doubt; inactive = no such curve, though single readings can be large or run the other way; also: potency is read from the fitted curve at half-maximal effect; % is scaled to controls: 0 for no effect and ±100 for the full control effect
#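 Seed cells (1,000/well) for 4 h; treat with compound and infect with HCVcc-Cre, moi about 0.5. Incubate 44 h, then detect luciferase activity.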
# FMDV inh: blocks foot and mouth disease virus | 1.2% of 410,000 active | FMDV antiviral cell-based qHTS | Potency, µM (series often up to 57.9 µM), for inactives: at the top dose activity change, negative = inhibition, usual class: inhibitors; calls by dose curve; tested in HEK293T cells; also: read-out not given here; potency is read from the fitted curve at half-maximal effect; % is scaled to controls: 0 for no effect and ±100 for the full control effect; nearly all actives have a fitted effect of over 45% in size
# * marks the source's active call; other numbers are inactive results; ? = inconclusive; · = not tested or not shown; + = active, no number; [ ] = another dose, or the depositor's remark.
SMILES,SARS PLpro yeast,LASV entry inh,MARV entry inh,HCMV antiviral,HCV inh,FMDV inh
S=C1SCN(Cc2ccccn2)CN1Cc1ccco1,7%,14%[14.3 µM],9.2µM*,?,·,-19%
Cn1c(=O)c2c(ncn2C[C@@H](O)CO)n(C)c1=O,·,·,-10%,·,·,·
COc1cc(-c2nnc(SCCOc3ccc(Cl)cc3C)o2)cc(OC)c1OC,·,-3%[46.1 µM],?,20,·,-6%
Oc1ccc(Oc2ncc(Cl)cc2Cl)cc1,-8%,1%,-3%,13,7%,-5%
CCOC(=O)C1=C(CSc2nc3c(cc2C#N)CN(C)CC3)OC(N)=C(C#N)C1c1ccc(F)cc1 (stereo not given),-9%,13%,?,-1,10µM*,0%
O=C(c1ccc2c(c1)N(Cc1ccc(F)cc1)C(=O)c1ccccc1S2=O)N1CCC(Cc2ccccc2)CC1 (stereo not given),·,?,?,-78*,·,-13%
Cc1ccc(S(=O)(=O)c2cc3c(=O)n4ccccc4nc3n(C3CCCCC3)c2=N)cc1,0%,30%,-1%,33,13µM*,?
COc1cc(CNC(C)(C)CO)cc(Br)c1OCc1ccc(Cl)cc1,-14%,?,?,?,5µM*,0%
Cc1ccc(Nc2nnc(-c3ccc(C)c(S(N)(=O)=O)c3)c3ccccc23)cc1,·,-22%[46.1 µM],·,-18,·,24%
CCn1cc(C(=O)N2CCN(c3ccc(F)cc3)CC2)c(=O)c2cc(S(=O)(=O)N3CCOCC3)ccc21,·,5%[46.1 µM],10%[46.1 µM],10,·,0%
COc1ccc(C(=O)Nc2nc(-c3nnn(-c4ccc(C(C)C)cc4)c3C)ns2)cc1,·,3%[46.1 µM],·,?,·,-10%
Cc1nc2c(-c3ccccc3)c(C)nn2c(C)c1CCC(=O)NCc1ccc(Cl)cc1,·,24%[46.1 µM],6%[46.1 µM],9,·,?
Oc1ccc2c(c1)c1ccccc1c1ncccc21,·,5%,6%,13,11µM*,-24%
COc1ccc(N2CCC[C@H]2/C=C/C(=O)OC(C)(C)C)cc1,·,·,·,7,·,·
OC1(c2ccc(F)cc2)CCNC1 (stereo not given),-12%,9%,-7%,-66*,6%,12%
COc1ccccc1CNC(=O)CCc1c(C)c2cc3c(C)coc3cc2oc1=O,·,-24%[46.1 µM],3%[46.1 µM],5,·,13%
O=C(O)c1ccccc1C(=O)c1ccc(-c2ccccc2)cc1,2%,·,·,29,16%,45%
Cc1ccc(S(=O)(=O)N2C[C@]3(O)C[C@@H]4C(=O)N(c5ccccc5)C(=O)[C@@H]4C[C@]3(OC(=O)NC3CCCC3)C2)cc1,·,·,·,9,·,16µM*
COc1cccc(NC(=O)CN2C(=O)C3(SCC(=O)N3c3cc(C)cc(C)c3)c3ccccc32)c1 (stereo not given),·,0%[46.1 µM],·,6,·,-20%
CCOC(=O)c1cc(OC(=O)c2ccccc2F)n(-c2ccccc2)n1,·,-9%[46.1 µM],-5%[46.1 µM],11,·,-10%
Cc1ccc(C)c(NC(=O)Cn2cc(C(=O)c3ccco3)c3ccccc32)c1,·,-30%[46.1 µM],-22%[46.1 µM],-34,·,-25%
COc1ccc(Cl)cc1NC(=O)c1ccco1,-5%,0%,1%,-5,11µM*,-10%
COC(=O)C1=C(c2cccc3c2S(=O)(=O)c2ccccc2-3)C[C@@H]2CC[C@H]1N2C(=O)N1CCOCC1,8%,·,·,24,-1%,-10%
O=C(O)CC(Sc1ccc(Cl)cc1)C(=O)Nc1ccccc1 (stereo not given),·,·,·,-2,·,·
CSc1nccc(-c2cc(Cl)c3c(c2)CC(CNC(=O)c2ccc(C)nc2)O3)n1 (stereo not given),·,·,·,·,·,-20%
SMILES,SARS PLpro yeast,LASV entry inh,MARV entry inh,HCMV antiviral,HCV inh,FMDV inh
CCCC(=O)Nc1nc2c(s1)CC(C(C)(C)C)CC2 (stereo not given),·,-3%[46.1 µM],20%[46.1 µM],28,·,55%
COc1ccc(NS(=O)(=O)c2cccc(C(=O)NCC3(N4CCCCC4)CCCCC3)c2)cc1,0%,19%,?,-7,9%,26%
COc1ccc2[nH]c3c4c(ccc3c2c1)C(=O)C=CC4=O,-5%,·,·,81,?,14µM*
COc1cc(/C=C2\SC(=O)N(Cc3ccc(F)cc3)C2=O)cc([N+](=O)[O-])c1O,-1%,?,?,-76*,-6%,-10%
Cc1cccc(C(=O)N2CCNC(=O)C2CC(=O)Nc2ccc(F)cc2)c1 (stereo not given),·,-4%[46.1 µM],-22%[46.1 µM],8,·,-27%
COc1ccccc1C(=O)NCCn1cc(SCC(=O)Nc2ccccc2F)c2ccccc21,·,?,?,1,·,0%
C/C1=C\[C@@H](C)C/C=C/[C@H]2[C@@H]3O[C@]3(C)[C@@H](C)[C@H]3[C@H](Cc4c[nH]c5ccccc45)NC(=O)[C@]32C(=O)/C=C/C(=O)[C@@H]1O,-1%,·,·,·,7%,32µM*
CC(=O)c1c(C)n(C2CCCCC2)c2ccc(O)cc12,0%,-4%,-9%[46.1 µM],-66*,10µM*,-24%
Cn1c(CCN2CCN(c3ccccn3)CC2)nc2cc(NS(=O)(=O)c3ccccc3)ccc21,8%,·,·,+,10µM*,?
CCC1(OC(=O)CN)C(=O)OCc2c1cc1n(c2=O)Cc2cc3ccccc3nc2-1 (stereo not given),-4%,?,?,·,?,-23%
COc1ccc2c(CNCCc3ccc(SC)cc3)c(C(=O)O)n(Cc3ccc(F)cc3)c2c1,·,?,·,-74*,·,-18%
O=C(NCCCN1CCOCC1)/C(=C/c1ccc(-c2cccc([N+](=O)[O-])c2)o1)NC(=O)c1ccccc1,·,·,·,18,·,-26%
CCCC(C)C(=O)Nc1ccc(Cl)cc1Cl (stereo not given),-2%,0%,0%,-78*,-22%,3%
O=C1Cc2c([nH]c3ccc([N+](=O)[O-])cc23)-c2ccccc2N1,·,-7%[46.1 µM],-15%,-98*,?,50%
Cn1c(=O)[nH]c(=O)c2c1nc(N1CCCCC1)n2CCCSc1nc2ccccc2s1,10%,?,?,-28,10µM*,?
O=C(Nc1ccc([N+](=O)[O-])cc1)Nc1ccc(Cl)cc1F,-2%,?,?,-99*,3%,-29%
NS(=O)(=O)c1ccc(CCNCc2cc(Br)ccc2OCc2ccccc2)cc1,14%,?,?,-66*,11µM*,?
O=C(CSc1nnnn1C1CCCCC1)Nc1cccc(NC(=O)c2ccco2)c1,-4%,?,-9%,-19,?,-20%
CCOc1ccccc1C(=O)N[C@H](C(=O)OCc1cc([N+](=O)[O-])cc2c1OCOC2)C(C)C,18%,?,11µM*,-4,20µM*,-30%
NC(=S)NN=C1CCCCCCCCC1,·,-1%,-12%,-35,-22%,-25%
COc1cccc(NC(=O)Cn2cc(C(=O)c3ccccc3)c3ccccc32)c1,·,?,?,?,·,-27%
CCOc1ccccc1C(=O)N[C@H](C(=O)OCc1csc(CC(=O)Nc2ccc(C)cc2)n1)C(C)C,2%,?,?,21,11µM*,?
Cc1cc(C)n(-c2ccc(C(=O)Nc3cccc(S(=O)(=O)N4CCCC4)c3)cc2)n1,-4%,?,?,-72*,?,-23%
COCCn1nc2ccccc2c1OC,·,·,·,-1,·,·

# Source: PubChem (National Center for Advancing Translational Sciences (NCATS))
